Screening data: PubChem BioAssay, University of Kansas High Throughput Screening Laboratory
The entries come from a sample that favours hits as a whole.
mHTT-CaM PPI inh = mutant huntingtin-calmodulin interaction inhibitors – biochemical, AlphaScreen, primary screen; P42858; AlphaScreen His-mHTT/GST-CaM binding, luminescence; inhibition, % at 15 µM; hit rate 3.6% among 190,000;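 further: 0% = both proteins with DMSO and 100% = one protein alone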
Pf apPOL inh = Pf-apPOL inhibitors, biochemical, fluorescence | Plasmodium falciparum apicoplast DNA polymerase (apPOL) | Recombinant Pf-apPOL, molecular beacon fluorescence, 1.5 h | inhibition, % at 10 µM | hit rate 0.25% among 210,000 | AID 1794808, 2022
Starred values were filed as active, the others as inactive; nt = no result given; + = active, no number. No stated cut-off is given here; in the data, active means inhibition above about 50%; inactive means the rest.

SMILES	mHTT-CaM PPI inh	Pf apPOL inh
CC1=CC(=O)C=C(C)C1=NOC(=O)c1ccccc1Br	90.0*	-20.4
CNc1nccc(N2CCC(CC(=O)NCc3cccc(C(F)(F)F)c3)CC2)n1	53.6*	1.4
CCCNC(=O)C1CCN(C(=O)c2cccnc2-c2ccccc2C)CC1	-2.7	-5.3
COc1ccc(CNC(=O)[C@@H]2CC=C[C@@H]3CCN(Cc4ccccc4)C(=O)[C@@H]32)cc1	5.3	-0.5
COc1ccc(C(C[N+](=O)[O-])c2c(O)cc(C)oc2=O)cc1 (centres undefined)	6.3	1.4
O=C(Nc1ccccc1-c1nc2ccccc2s1)C1CCCCC1	-33.1	4.8
COc1ccc(OCC(O)CN2CCN(c3ccc(OC)cc3)CC2)cc1 (centres undefined)	2.2	0.4
O=C(NCCc1c[nH]c2ccccc12)c1cc2nc(-c3ccco3)cc(C(F)(F)Cl)n2n1	76.0*	-2.3
CCc1ccc(NCN2C(=O)S/C(=C\c3ccc(C)o3)C2=O)cc1	8.0	2.4
Cc1ccc(C(C)NC(=O)Cn2ccc3c(C)nn(C)c3c2=O)cc1C (centres undefined)	11.6	-2.5
CCCC1=NN(c2ccccc2)C(=O)/C1=C/c1ccc(OCC)c(OCC)c1	7.0	3.8
c1ccc(C(c2c[nH]c3ccccc23)c2c[nH]c3ccccc23)nc1	73.7*	-9.8
COc1ccc(C2C=C(c3ccc(F)cc3)Nc3nnnn32)c(OC)c1 (centres undefined)	4.0	-5.6
N#CC1=C(S)NC(=O)C([n+]2ccccc2)C1c1ccc(F)c(Br)c1 (centres undefined)	33.0	-1.0
CC(C)c1ccc(NCCC(=O)c2ccc([N+](=O)[O-])cc2)cc1	55.9*	-0.9
Cc1ccc(C2CC(c3cccs3)n3ncnc3N2)cc1 (centres undefined)	4.0	-1.8
CCOc1ccc(CN2CCc3nc(N4CCCC4)ncc3C2)cc1OCC	0.1	3.3
COc1ccc(/C=C(\C#N)c2[nH]nc(N)c2C#N)cc1Br	69.2*	-0.4
CC(=O)Nc1ccc(C(=O)Nc2ccccc2C)cc1	5.8	-8.4
CCCCN(C)C(=O)C1c2cc(OC)c(OC)cc2C(=O)N(C)C1c1ccc(SC)cc1 (centres undefined)	32.0	-0.6
O=C(NCc1ccc(F)cc1F)C1CCN(c2nnc(-c3ccccc3)o2)CC1	10.0	-8.2
c1cc(-c2noc(-c3ccsc3)n2)cc(N2CCCC2)n1	-24.4	-5.4
Nc1ncc(-c2ccccc2)s1	14.3	-2.5
CCOc1ccccc1/C=C1N=C(/C=C/c2ccccc2OC)OC/1=O	-18.0	4.3
Cc1ccc(-c2nc(C(=O)N3CCN(C4CCCCC4)CC3)cs2)n1C	69.9*	-2.7
SMILES	mHTT-CaM PPI inh	Pf apPOL inh
CCC(CO)NCC(O)Cn1c2c(c3cc(C)ccc31)CCCC2 (centres undefined)	54.3*	-8.2
Cc1ccc(NC(=O)c2cc(S(=O)(=O)N3CC(C)CC(C)C3)ccc2F)cc1Cl (centres undefined)	-3.0	-6.1
Nc1nc(COc2ccccc2Cl)nc(N2CCCCC2)n1	2.0	2.4
CCC(=O)N1CCCC(c2ccnc(-c3ccc(F)cc3)n2)C1 (centres undefined)	75.8*	-18.1
COc1ccc(Nc2c(Cl)cc(OC)cc2Cl)cc1	nt	-4.8
CCN(CC)c1ccc(C=Nc2ccc(C)cc2)cc1	-4.0	-4.3
COc1cccc(-c2noc(C3CCCN3C(=O)NCc3ccc(F)cc3)n2)c1 (centres undefined)	75.6*	-0.1
CCC(=O)N1CCc2sc(S(=O)(=O)Nc3ccccc3)cc2C1	9.3	-0.2
CCOC(=O)N1CCC2(CC1)N=C(c1cc(Cl)ccc1O)CC(c1ccccc1)N2 (centres undefined)	40.3	-4.8
COc1cc(CN2CCN(c3ccc([N+](=O)[O-])cc3)CC2)cc(I)c1O	42.0	-6.7
Brc1ccc(OCCn2cnc3ccccc32)cc1	23.3	4.1
CCCC(=O)N1CCCC(c2ccnc(Nc3cccc(F)c3)n2)C1 (centres undefined)	62.0*	-0.9
NC1=NC(=O)/C(=C/c2ccc(-c3ccccc3[N+](=O)[O-])o2)S1	59.0*	-11.8
COCCn1c(=N)c(C(=O)NC(C)c2ccccc2)cc2c(=O)n3cccc(C)c3nc21 (centres undefined)	-1.0	-5.5
CCCCN1C(=O)C(C)(C(=O)Nc2cccc(CC)c2)Oc2cccnc21 (centres undefined)	-47.6	-6.6
Cc1ccc([N+](=O)[O-])cc1NC(=O)Oc1ccccc1	-4.0	-0.7
COc1cc(/C=C2/SC(c3ccc(C)cc3)=NC2=O)ccc1O	53.0*	0.7
CC1(C)CC(=O)C2=C(C1)NC1=C(C(=O)c3ccccc31)C2c1cc([N+](=O)[O-])ccc1O (centres undefined)	63.0*	4.2
COc1ccc(S(=O)(=O)NCc2ccc(F)cc2)cc1OC	-1.0	67.6*
Cc1nc(-c2ccccc2)sc1C(=O)N1CCC(CC(=O)NC2CCCCC2)CC1	24.1	-5.9
O=C(Nc1ccccc1C(F)(F)F)N1CCC2(CC1)Nc1cc(F)ccc1-n1cccc12	36.6	4.7
CCC(=O)Nc1cccc(NC(=O)c2sc3ccccc3c2Cl)c1	56.0*	-10.2
COc1ccc(NC(=O)c2cccnc2)cc1	-2.3	-7.5
COc1ccccc1N1CCN(CC(O)COC2CC3CCC2(C)C3(C)C)CC1 (centres undefined)	19.9	5.1
CC1(C)Cc2c(sc3c2c2nnnn2c2nnnn32)CO1	6.7	20.2
SMILES	mHTT-CaM PPI inh	Pf apPOL inh
COc1cc(OC)c(OC)cc1CN1CCN(Cc2cccc(Cl)c2)CC1	15.2	-3.0
Cc1ccc(C)c(CNC(=O)C2CC(=O)N(CCc3ccccc3)C2)c1 (centres undefined)	0.1	-1.9
Cc1cccc(-c2noc(-c3cccnc3N3CCC(C(=O)N4CCSCC4)CC3)n2)c1	-34.5	0.9
CNC(=O)c1ccc2c(c1)N(S(C)(=O)=O)CC2	-4.6	2.0
CN1CCN(Cc2ccc(-c3cccc([N+](=O)[O-])c3)o2)CC1	3.7	-21.7
Cc1nc2ccccc2c(=O)n1Cc1ccco1	-0.3	-1.8
O=S1(=O)N=C(N/N=C/c2cc(Cl)ccc2O)c2ccccc21	+	nt
CCOc1ccc(/C=C2\SC(=N)N(c3ccc4c(c3)OCO4)C2=O)cc1OC	11.0	-6.2
COc1cc(/C=C(\C#N)c2nc3ncc(Br)cc3[nH]2)ccc1O	55.0*	-7.3
Cc1c(CN2CCSCC2)nnn1-c1ccccc1	-8.0	-2.9
CS(=O)(=O)N(Cc1ccccc1)c1ccccc1C(=O)NCCSc1ccc(Cl)cc1	52.0*	-11.8
Cc1cc(C)c([N+](=O)[O-])c(C)c1C1C(C#N)=C(N)SC(N)=C1C#N	65.0*	-2.1
O=C(c1ccccc1Cl)N1CCN(c2cccc(Cl)c2)CC1	44.7	-2.8
CNC(=O)c1c(N=Cc2ccccc2O)sc2c1CCCC2	61.0*	6.4
O=C(c1cc(-c2ccco2)n(C2CCS(=O)(=O)C2)n1)N1CCN(c2ccccn2)CC1 (centres undefined)	-3.1	-4.7
Cc1ccc(NC(=O)c2cc3c(CO)cnc(C)c3oc2=Nc2ccc(C)c(F)c2)cc1	1.0	34.6
COc1cc(NC(=O)N2CCCC2c2ccccc2Cl)cc(OC)c1 (centres undefined)	0.9	1.1
Cc1c(Cl)cccc1NC(=O)CN1CCc2ccccc2C1C(=O)N1CCC(C)CC1 (centres undefined)	69.0*	-5.6
CCc1nnc(NC(=O)c2c(O)c3cccc4c3n(c2=O)CCC4)s1	-4.0	-3.5
CC12CCC(C1)C(C)(C)C2OCC(O)CN1CCN(c2cccc(C(F)(F)F)c2)CC1 (centres undefined)	65.2*	-1.0
COc1cc(C(=O)Nc2sc3c(c2C(=O)O)CCC(C)C3)cc(OC)c1OC (centres undefined)	2.6	-2.7
O=S(=O)(c1ccccc1)c1nc(-c2ccccc2)oc1N1CCOCC1	1.0	-2.9
